Measured values as given in PubChem BioAssay.
A number with no mark means an inactive call.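 Rule for the calls: active = inhibition at or above 50% at 10 µM; inactive = inhibition below 50%.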

test: inhibitors of Sendai virus-induced IRF3 signaling, primary screen, TLR/RLR signaling modifier project, cell-based, Sendai virus stimulus, luciferase, 10K MLSCN set (AID 602276); details: HEK293 RL24 IRF3 luciferase reporter, at 10 µM, active compounds read high;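 note: firefly luciferase from ISG56 promoter only with Renilla not read in this screen; 0% = Sendai virus plus DMSO and 100% = medium plus DMSO without virus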

SMILES | inhibition
Cc1cc(C)cc(OCCCC(=O)O)c1 | -0.0954%
c1ccc2c(c1)C(=Nn1cnnc1)c1ccccc1-2 | 10.6%
COc1ccc(C2C(C#N)=C(C)NC3=C2C(=O)CC(C)(C)C3)c(OC)c1 (stereo not given) | 15.1%
CCCN1CCN(CCCNC(=O)Cn2nc(-c3ccc(Cl)cc3)ccc2=O)CC1 | 9.94%
CCCN(CCC)c1nc2ccccc2n2c(C)nnc12 | 11.6%
COc1ccc(CC(=O)NCc2cccs2)cc1 | 31%
O=C1c2ccccc2C(O)(Cc2ccccc2)N1Cc1ccco1 (stereo not given) | 8.83%
Cc1[nH]c(=O)[nH]c(=O)c1S(=O)(=O)N(C)Cc1ccccc1 | 3.97%
COc1cccc(NC(=O)Cc2nnc(SCC(=O)c3ccccc3)n2C)c1 | 3.81%
COc1cccc(N2CCN(CC(=O)NCc3cccs3)CC2)c1 | 21.2%
CCN(c1cccc(C)c1)S(=O)(=O)c1ccc2[nH]c(=O)c(=O)[nH]c2c1 | 12.5%
COc1ccccc1CN(Cc1nc2ccccc2c(=O)[nH]1)C(=O)Nc1ccccc1 | 3.14%
Cc1ccccc1-c1nc(CN2CCC(C(=O)NCc3cccnc3)CC2)c(C)o1 | 7.42%
CC1(C)NC(=O)N(CNc2cc(Cl)ccc2Cl)C1=O | 10.6%
CCS(=O)(=O)c1ccc(S(=O)(=O)CC)s1 | 6.99%
O=C(O)C1CCCN1C(=O)Nc1ccc(F)cc1 (stereo not given) | 8.17%
COCC(=O)N(Cc1ccc(OC)cc1)Cc1nc2ccccc2c(=O)[nH]1 | 17.3%
COc1ccc(OCc2cccc(C(=O)O)c2)cc1 | 46.4%
Cc1nc2ccccc2c(=O)n1/N=C/c1ccncc1 | -4.49%
C=C(c1cccc2ccccc12)P(=O)(O)O | 17.7%

SMILES | inhibition
COc1ccc(-c2cc3nc4n(c(=O)c3s2)CCC4)cc1 | 12.2%
CCCC(CCC)n1[nH]c(=O)c2c(C)cc(C)nc21 | 3.13%
CCOC(=O)CS(=O)(=O)c1nc(-c2ccccc2)cc(C(F)(F)F)n1 | 20.1%
Cc1n[nH]c(C)c1S(=O)(=O)N1CCCCCC1 | 1.38%
CCN(CCO)C1CC(=O)N(c2ccccc2C)C1=O (stereo not given) | 4.48%
Nc1nc2sc3c(c2c(=O)s1)CCCC3 | -10.3%
CCOC(=O)c1[nH]c(C)c(C(=O)N(C)C)c1C | -36.1%
Cc1cc(C)n(-c2nc3ccccc3c(=O)n2OCCOc2ccccc2)n1 | -12.3%
C/C(NC1CCCC1)=C(/C#N)C(N)=O | 16.9%
CCOc1ccc(C(=O)N(Cc2ccc(N(C)C)cc2)C2CCS(=O)(=O)C2)cc1 (stereo not given) | 19.7%
Cc1ccc(NC(=O)Cn2cccc2)cc1Cl | 8.59%
NC(=O)c1sc2nc(N3CCCCC3)c3c(c2c1N)CCCC3 | 1.9%
O=C(Nc1nc(-c2ccc(S(=O)(=O)N3CCCCCC3)cc2)cs1)c1cccs1 | 10.4%
Cc1ccc2ncnc(NCCCN3CCOCC3)c2c1 | -18.7%
CCOC(=O)c1cc2c(=O)n3cccc(C)c3nc2n(Cc2ccco2)c1=NC(=O)c1cccnc1 | 8%
O=S(=O)(c1ccc2c(c1)OCCO2)N(Cc1ccc(F)cc1)Cc1nnc(-c2cccs2)o1 | 13.3%
COc1ccccc1-n1c(SCC(N)=O)nnc1-c1ccccc1 | 13.3%
CCCNC(=O)c1c(N)n(-c2cc(OC)cc(OC)c2)c2nc3ccccc3nc12 | 8.54%
COc1cc(C2c3c(oc4c(C)cc(C)cc4c3=O)C(=O)N2Cc2cccnc2)cc(OC)c1OC (stereo not given) | -24.2%
O=C(c1cc(-c2ccco2)nn1-c1cccc(Cl)c1)N1CCCCC1 | 22.9%
